These results are taken from PubChem BioAssay (Tox21).

SMILES strings stand for the structures. Values joined by “and” are separate entries in the source; they are usually repeats but may differ in a detail not shown here. Identical values can stand only once. Active and inactive are the calls of the source. Unless noted, calls follow the shape of the dose curve; as a rule, active = well fitted curve in the direction sought with a large enough effect in the repeat runs; inconclusive = weak or mixed curves; inactive = no such curve, though single readings can be large; an effect the other way counts as inactive or inconclusive.

For assay [1], the target named is Estrogen receptor (Homo sapiens) (UniProt P03372). The assay can be described thus: qHTS assay to identify small molecule antagonists of the estrogen receptor alpha (ER-alpha) signaling pathway (AID 743069; active = well fitted curve in the direction sought with a large enough effect in the signal ratio in the repeat runs, not every such curve was filed as active; inconclusive = weak or mixed curves, or effect the other way; inactive = no such curve, though single readings can be large or run the other way; the % refers to the signal ratio; also: potency is read from the fitted curve at half-maximal effect). In a few lines:
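Beta-lactamase FRET fluorescence is read after 2 hr at room temperature with LiveBLAzer B/G substrate. Before that, ER-alpha-bla HEK293 cells sit 4 hr after plating, then receive compound plus 17beta-estradiol and incubate 18 hr at 37C.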
(In general: qHTS replaces the single test concentration by a dilution series.)

Assay [2] in a line: qHTS assay to identify small molecule antagonists of the estrogen receptor alpha (ER-alpha) signaling pathway - cell viability counter screen (AID 743074; calls by dose curve;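 also: HEK293 cells carrying ER-alpha-UAS-bla reporter stimulated with 17beta-estradiol; nearly all actives have a fitted effect of over 45% in size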; also: potency is read from the fitted curve at half-maximal effect).
In assay [3] the target is Estrogen receptor (Homo sapiens) (UniProt P03372). The assay can be described thus: qHTS assay to identify small molecule agonists of the estrogen receptor alpha (ER-alpha) signaling pathway (AID 743075; calls by dose curve;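 also: HEK293 GripTite cells with ER-alpha and UAS-driven beta-lactamase reporter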; also: potency is read from the fitted curve at half-maximal effect).
The target is the same in assay [4]. The assay can be described thus: qHTS assay to identify small molecule agonists of the estrogen receptor alpha (ER-alpha) signaling pathway using the BG1 cell line (AID 743079). Also: nearly all actives have a fitted effect of over 20% in size. Also: potency is read from the fitted curve at half-maximal effect. Conditions: BG1Luc4E2 cells, ERE-luciferase agonist, 22 h; activation: at 70.3 µM (top of the series).
Assay [5] is described as follows: qHTS assay to identify small molecule antagonists of the estrogen receptor alpha (ER-alpha) signaling pathway using the BG1 cell line (AID 743080; calls by dose curve;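 also: BG1 cells stimulated with 17beta-estradiol alongside compound; nearly all actives have a fitted effect of over 25% in size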). The gist of the method: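 Seeding, 24 h rest, compound transfer from DMSO, 17beta-estradiol addition, 21.5 h incubation, CellTiter-Fluor (30 min, 37 C), then ONE-Glo (30 min, room temperature): this sequence was run on BG1-Luc-4E2 reporter cells.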

The target in a further assay is Aromatase (Homo sapiens) (UniProt P11511). The assay can be described thus: qHTS assay to identify aromatase inhibitors (AID 743083). Also: nearly all actives have a fitted effect of over 55% in size. Also: potency is read from the fitted curve at half-maximal effect.
The nature of assay [6]: qHTS assay to identify small molecule antagonists of the estrogen receptor alpha (ER-alpha) signaling pathway using the BG1 cell line - cell viability counter screen (AID 743081).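 Also: compound given together with 17beta-estradiol as the ER stimulus; nearly all actives have a fitted effect of over 45% in size.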 Also: potency is read from the fitted curve at half-maximal effect.
% is scaled to controls: 0 for no effect and ±100 for the full control effect.

Estrogen receptor (Homo sapiens), sequence (P03372 whole entry, looked up): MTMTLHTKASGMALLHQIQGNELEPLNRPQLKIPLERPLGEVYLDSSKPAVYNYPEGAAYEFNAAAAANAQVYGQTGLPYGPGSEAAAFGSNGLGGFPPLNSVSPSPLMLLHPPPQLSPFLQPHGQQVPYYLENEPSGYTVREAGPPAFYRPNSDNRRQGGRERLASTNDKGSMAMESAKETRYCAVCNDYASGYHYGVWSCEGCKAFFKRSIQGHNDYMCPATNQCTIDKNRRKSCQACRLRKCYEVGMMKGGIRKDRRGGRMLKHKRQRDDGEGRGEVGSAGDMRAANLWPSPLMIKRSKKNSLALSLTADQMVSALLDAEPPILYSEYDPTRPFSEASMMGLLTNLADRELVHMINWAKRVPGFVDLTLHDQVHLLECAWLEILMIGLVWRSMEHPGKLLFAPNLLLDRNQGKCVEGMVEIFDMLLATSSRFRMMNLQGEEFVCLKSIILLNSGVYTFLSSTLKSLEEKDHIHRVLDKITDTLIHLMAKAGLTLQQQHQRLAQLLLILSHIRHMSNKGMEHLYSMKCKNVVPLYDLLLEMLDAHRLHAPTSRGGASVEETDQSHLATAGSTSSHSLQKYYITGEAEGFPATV
Aromatase (Homo sapiens), sequence (P11511 whole entry, looked up): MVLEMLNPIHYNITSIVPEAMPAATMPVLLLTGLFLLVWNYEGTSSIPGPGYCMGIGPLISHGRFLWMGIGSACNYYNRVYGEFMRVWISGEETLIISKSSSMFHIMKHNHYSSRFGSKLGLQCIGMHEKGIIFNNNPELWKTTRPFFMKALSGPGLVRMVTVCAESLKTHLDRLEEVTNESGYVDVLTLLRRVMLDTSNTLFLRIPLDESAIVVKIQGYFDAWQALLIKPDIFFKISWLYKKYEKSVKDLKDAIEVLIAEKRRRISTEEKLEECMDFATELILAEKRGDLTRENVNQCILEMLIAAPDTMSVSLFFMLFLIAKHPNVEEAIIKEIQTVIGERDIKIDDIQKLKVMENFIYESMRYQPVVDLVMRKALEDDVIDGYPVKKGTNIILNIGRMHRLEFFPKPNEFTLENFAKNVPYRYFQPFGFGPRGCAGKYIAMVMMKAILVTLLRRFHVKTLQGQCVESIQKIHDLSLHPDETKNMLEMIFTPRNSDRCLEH

On to `CNc1cc(OC)c(C(=O)N[C@H]2CCN(Cc3ccccc3)[C@H]2C)cc1Cl`, for which the Potency result (in assay [1]; in assay [2]; in assay [3]; in assay [4]; in assay [5]; in the assay with Aromatase (Homo sapiens)) was “inactive” each time.
As to `CCOC(=O)c1cc(-c2ccccc2)nc2ccc(C)cc12`, the Potency result (in assay [2]; in assay [3]; in assay [4]; in assay [5]; in assay [6]; with Aromatase (Homo sapiens)) was “inactive” in each case.
Turning to `CO[C@@H]1[C@@H](O[C@@H]2O[C@H](C)[C@@H](O[C@H]3C[C@@](C)(O)[C@@H](O)[C@H](C)O3)[C@H](N(C)C)[C@H]2O)[C@@H](CC=O)C[C@@H](C)[C@@H](O[C@@H]2CC[C@H](N(C)C)[C@@H](C)O2)/C=C/C=C/C[C@@H](C)OC(=O)C[C@H]1O`, the Potency entry in assay [1], in assay [2], in assay [3], in assay [4], in assay [5] and in assay [6] was “inactive” throughout. Moreover, the Potency entry with Aromatase (Homo sapiens) was “inactive”.
`CO[C@H]1C[C@H](O[C@@H]2/C(C)=C/C[C@@H]3C[C@@H](C[C@]4(CC[C@H](C)[C@@H](C5CCCCC5)O4)O3)OC(=O)[C@@H]3C=C(C)/C(=N/O)[C@H]4OC/C(=C\C=C\[C@@H]2C)[C@]43O)O[C@@H](C)[C@@H]1O`: the Potency result (in assay [2]; in assay [6]; in the assay with Aromatase (Homo sapiens)) was “inactive” each time.
With `COC(=O)C1=C(C#N)NC(C)=C(C(=O)OC(C)C)C1c1cccc([N+](=O)[O-])c1` (stereo not given), the Potency result in assay [2], in assay [3], in assay [4], in assay [5] and in assay [6] was “inactive” throughout. Besides, in the assay with Aromatase (Homo sapiens), the Potency is 29.8 µM (active).
Regarding `CC[N+](C)(C)Cc1ccccc1Br`, the Potency entry in assay [1], in assay [2], in assay [3], in assay [4], in assay [5] and in assay [6] was “inactive” in each case. Further, the Potency entry with Aromatase (Homo sapiens) was “inactive”.
With `CCC(=O)O[C@@H]1CC(=O)O[C@H](C)C/C=C/C=C/[C@H](O)[C@H](C)C[C@H](CC=O)[C@H](O[C@@H]2O[C@H](C)[C@@H](O[C@H]3C[C@@](C)(O)[C@@H](OC(=O)CC)[C@H](C)O3)[C@H](N(C)C)[C@H]2O)[C@H]1OC`, the Potency entry (in assay [2]; in assay [6]; with Aromatase (Homo sapiens)) was “inactive” in each case.
Turning to `Cc1cc(C(=O)NNCc2ccccc2)no1`, the Potency result (in assay [1]; in assay [2]; in assay [3]; in assay [6]; with Aromatase (Homo sapiens)) was “inactive” throughout. Besides, the Potency in assay [4] was 5.07 µM (active).
On to `CCOC(=O)C1=C(COCCN)NC(C)=C(C(=O)OC)C1c1ccccc1Cl` (stereo not given), for which the Potency entry in assay [2] and in assay [6] was “inactive” in each case. The Potency in the assay with Aromatase (Homo sapiens) is 29.8 µM (active) and 9.44 µM (active).
Consider `Nc1ncnc2c1ncn2[C@@H]1O[C@H](COP(=O)(O)OP(=O)(O)OP(=O)(O)O)[C@@H](O)[C@H]1O`, for which the Potency in assay [2] is 6.01 µM (active). Further, the Potency entry (in assay [3]; in assay [4]; in assay [6]; with Aromatase (Homo sapiens)) was “inactive” throughout.
As for `CN1C(=O)CN2CCc3ccccc3C2c2cc(Cl)ccc21` (stereo not given), the Potency entry (in assay [1]; in assay [2]; in assay [3]; in assay [4]; in assay [6]; in the assay with Aromatase (Homo sapiens)) was “inactive” each time.
As to `CCCCC(=O)O[C@H]1CC[C@H]2[C@@H]3CCc4cc(O)ccc4[C@H]3CC[C@]12C`, the Potency result (in assay [2]; in assay [5]; in assay [6]; with Aromatase (Homo sapiens)) was “inactive” throughout. For the same compound, in assay [3], the Potency is 0.0006 µM [inconclusive] (active). Besides, in assay [4], the activation is 61.2% (active).
Regarding `OCC(S)CS` (stereo not given), the Potency result (in assay [1]; in assay [2]; in assay [3]; in assay [4]; in assay [6]; in the assay with Aromatase (Homo sapiens)) was “inactive” throughout.
Consider `CC(NNC(=O)c1ccccc1)c1ccccc1` (stereo not given), for which the Potency entry (in assay [2]; in assay [6]; with Aromatase (Homo sapiens)) was “inactive” in each case.
As for `CC(O)[C@@H]1NC(=O)[C@H](CCCCN)NC(=O)[C@@H](Cc2c[nH]c3ccccc23)NC(=O)[C@H](Cc2ccccc2)NC(=O)[C@@H](NC(=O)[C@H](N)Cc2ccccc2)CSSC[C@@H](C(=O)N[C@H](CO)[C@@H](C)O)NC1=O` (stereo not given in full), the Potency result (in assay [2]; in assay [3]; in assay [5]; in assay [6]; with Aromatase (Homo sapiens)) was “inactive” in each case.
For the compound `C#C[C@]1(O)CC[C@H]2[C@@H]3CCC4=C(CCC(=O)C4)[C@H]3CC[C@@]21C`, the Potency entry (in assay [2]; in assay [5]; in assay [6]; with Aromatase (Homo sapiens)) was “inactive” in each case.
Regarding `CCC(=O)OCC(=O)[C@@]1(OC(=O)CC)[C@@H](C)C[C@H]2[C@@H]3CCC4=CC(=O)C=C[C@]4(C)[C@@]3(F)[C@@H](O)C[C@@]21C`, in assay [2], the Potency entry is “inactive”. In addition, the values for the Potency (in assay [3]; with Aromatase (Homo sapiens)) were 23.9 µM [fluorescent] (active) and 3.76 µM (active), respectively.
As for `COc1ccc(C(=O)Nc2ccccc2CCC2CCCCN2C)cc1` (stereo not given), the Potency result (in assay [1]; in assay [3]; in assay [5]; with Aromatase (Homo sapiens)) was “inactive” in each case. Further, the Potency in assay [6] is 2.98 µM (active).
Take `CO[C@H]1C=CO[C@@]2(C)Oc3c(C)c(O)c4c(O)c(c(/C=N/N5CCN(C6CCCC6)CC5)c(O)c4c3C2=O)NC(=O)/C(C)=C\C=C[C@H](C)[C@H](O)[C@@H](C)[C@@H](O)[C@@H](C)[C@H](OC(C)=O)[C@@H]1C`: the Potency in assay [1] was 19 µM [inconclusive] (active); in assay [6] it was 26.6 µM (active); in the assay with Aromatase (Homo sapiens), 33.5 µM (active). Moreover, the Potency result in assay [2] and in assay [3] was “inactive” each time.
Regarding `COc1ccc(CCNC[C@H](O)c2ccc(O)cc2)cc1OC`, the Potency entry in assay [1], in assay [2], in assay [3], in assay [4], in assay [5] and in assay [6] was “inactive” each time. In the assay with Aromatase (Homo sapiens), the Potency result is “inactive”.
Consider `C[N+]1(C)CCN(CC(O)(c2ccccc2)C2CCCCC2)CC1` (stereo not given), for which the Potency entry (in assay [2]; in assay [6]; in the assay with Aromatase (Homo sapiens)) was “inactive” throughout.
With `COc1ccc2c(=O)c(C)c(-c3ccccc3)oc2c1CN(C)C`, the Potency result in assay [2] and in assay [6] was “inactive” in each case.
Consider `CCNC(=O)[C@@H]1CCCN1C(=O)[C@H](CCCN=C(N)N)NC(=O)[C@H](CC(C)C)NC(=O)[C@@H](CC(C)C)NC(=O)[C@H](Cc1ccc(O)cc1)NC(=O)[C@H](CO)NC(=O)[C@H](Cc1c[nH]c2ccccc12)NC(=O)[C@H](Cc1cnc[nH]1)NC(=O)[C@@H]1CCC(=O)N1`, for which the Potency result (in assay [2]; in assay [5]; in the assay with Aromatase (Homo sapiens)) was “inactive” in each case.
